# The supplement of paper PMC11732987, “Enantioselective OTUD7B fragment discovery through chemoproteomics screening and high-throughput optimisation” (Communications Chemistry, 2025)
# Unmarked numbers belong to inactive results.
# Assays:
# Experiment in all cases: log2 ratio of Biotin-Ahx-Ub-VS probe labelling (fragment/DMSO); higher = less target engagement (more negative = stronger competition), active = hit call of the paper (q ≤ 0.05, log2 ratio ≤ -1)
# Details in all cases: compound concentration: 200 uM; treatment time: 3 h
# [1] = target: T1, USP19 (UniProt O94966)
# T1 sequence (whole entry): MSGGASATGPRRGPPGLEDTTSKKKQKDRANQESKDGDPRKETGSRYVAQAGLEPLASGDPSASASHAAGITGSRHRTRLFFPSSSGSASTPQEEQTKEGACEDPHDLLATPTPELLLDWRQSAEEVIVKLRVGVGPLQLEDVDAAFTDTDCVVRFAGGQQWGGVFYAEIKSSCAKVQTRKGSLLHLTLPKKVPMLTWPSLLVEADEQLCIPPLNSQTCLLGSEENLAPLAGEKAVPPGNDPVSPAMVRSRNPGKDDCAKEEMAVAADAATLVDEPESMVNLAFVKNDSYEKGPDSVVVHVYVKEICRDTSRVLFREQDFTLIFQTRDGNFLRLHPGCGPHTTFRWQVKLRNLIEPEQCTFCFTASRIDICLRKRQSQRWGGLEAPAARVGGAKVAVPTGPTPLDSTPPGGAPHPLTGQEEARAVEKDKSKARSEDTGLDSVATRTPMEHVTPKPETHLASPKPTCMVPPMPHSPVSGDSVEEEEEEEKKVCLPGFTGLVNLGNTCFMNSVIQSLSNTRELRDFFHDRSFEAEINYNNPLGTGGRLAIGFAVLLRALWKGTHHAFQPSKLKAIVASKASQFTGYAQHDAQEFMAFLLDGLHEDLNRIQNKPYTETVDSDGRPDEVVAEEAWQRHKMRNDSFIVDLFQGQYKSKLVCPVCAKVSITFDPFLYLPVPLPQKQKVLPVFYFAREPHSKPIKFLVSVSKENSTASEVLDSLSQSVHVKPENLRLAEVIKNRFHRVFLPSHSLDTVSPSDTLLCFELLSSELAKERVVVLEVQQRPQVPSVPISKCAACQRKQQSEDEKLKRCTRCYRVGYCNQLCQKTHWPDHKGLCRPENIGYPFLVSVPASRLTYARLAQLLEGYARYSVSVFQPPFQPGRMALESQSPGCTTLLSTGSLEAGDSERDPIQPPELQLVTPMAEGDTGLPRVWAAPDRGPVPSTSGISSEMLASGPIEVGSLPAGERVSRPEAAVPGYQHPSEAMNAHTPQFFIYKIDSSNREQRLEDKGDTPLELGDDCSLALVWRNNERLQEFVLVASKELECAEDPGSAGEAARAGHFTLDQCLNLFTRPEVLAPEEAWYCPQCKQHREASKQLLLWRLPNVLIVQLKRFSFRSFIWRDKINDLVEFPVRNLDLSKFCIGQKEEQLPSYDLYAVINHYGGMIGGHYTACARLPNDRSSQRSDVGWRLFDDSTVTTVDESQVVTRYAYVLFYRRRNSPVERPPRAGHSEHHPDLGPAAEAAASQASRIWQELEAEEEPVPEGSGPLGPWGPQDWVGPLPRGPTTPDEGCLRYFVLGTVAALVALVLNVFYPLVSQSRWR
# Summary of the method: (§1)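 HEK293T lysate, 495 µg per sample in Tris/CHAPS/IGEPAL buffer with protease inhibitors, was treated in triplicate with fragment at 200 µM or vehicle for 3 h and then with Biotin-Ahx-Ub-VS at 0.5 µM final for 1 h. Labelled DUBs were NeutrAvidin-enriched, digested with LysC and trypsin, and run by diaPASEF LC-MS/MS. Spectronaut label-free quantities were global-median-normalised, and values are average log2 fragment/vehicle ratios by unpaired t-test on proteins with ≥2 unique peptides.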
# [2] = target: T2, USP22 (UniProt Q9UPT9)
# T2 sequence (whole entry): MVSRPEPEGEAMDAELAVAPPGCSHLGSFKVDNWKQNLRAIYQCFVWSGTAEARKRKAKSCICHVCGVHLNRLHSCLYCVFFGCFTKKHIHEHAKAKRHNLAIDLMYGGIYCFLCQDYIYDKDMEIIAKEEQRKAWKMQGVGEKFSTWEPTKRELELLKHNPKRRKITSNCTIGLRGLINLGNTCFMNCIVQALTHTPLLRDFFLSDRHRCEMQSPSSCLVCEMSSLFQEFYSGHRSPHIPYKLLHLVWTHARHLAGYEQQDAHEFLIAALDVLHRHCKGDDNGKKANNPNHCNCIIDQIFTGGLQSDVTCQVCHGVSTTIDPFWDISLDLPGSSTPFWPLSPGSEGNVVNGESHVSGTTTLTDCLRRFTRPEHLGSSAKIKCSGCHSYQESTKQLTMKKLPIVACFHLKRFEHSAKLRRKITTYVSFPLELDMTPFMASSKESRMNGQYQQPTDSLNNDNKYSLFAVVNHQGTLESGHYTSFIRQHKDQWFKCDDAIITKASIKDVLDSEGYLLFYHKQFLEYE
# Summary of the method: as §1
# [3] = target: USP24 (UniProt Q9UPU5)
# Summary of the method: as §1
# [4] = target: T3, USP25 (UniProt Q9UHP3)
# T3 sequence (whole entry): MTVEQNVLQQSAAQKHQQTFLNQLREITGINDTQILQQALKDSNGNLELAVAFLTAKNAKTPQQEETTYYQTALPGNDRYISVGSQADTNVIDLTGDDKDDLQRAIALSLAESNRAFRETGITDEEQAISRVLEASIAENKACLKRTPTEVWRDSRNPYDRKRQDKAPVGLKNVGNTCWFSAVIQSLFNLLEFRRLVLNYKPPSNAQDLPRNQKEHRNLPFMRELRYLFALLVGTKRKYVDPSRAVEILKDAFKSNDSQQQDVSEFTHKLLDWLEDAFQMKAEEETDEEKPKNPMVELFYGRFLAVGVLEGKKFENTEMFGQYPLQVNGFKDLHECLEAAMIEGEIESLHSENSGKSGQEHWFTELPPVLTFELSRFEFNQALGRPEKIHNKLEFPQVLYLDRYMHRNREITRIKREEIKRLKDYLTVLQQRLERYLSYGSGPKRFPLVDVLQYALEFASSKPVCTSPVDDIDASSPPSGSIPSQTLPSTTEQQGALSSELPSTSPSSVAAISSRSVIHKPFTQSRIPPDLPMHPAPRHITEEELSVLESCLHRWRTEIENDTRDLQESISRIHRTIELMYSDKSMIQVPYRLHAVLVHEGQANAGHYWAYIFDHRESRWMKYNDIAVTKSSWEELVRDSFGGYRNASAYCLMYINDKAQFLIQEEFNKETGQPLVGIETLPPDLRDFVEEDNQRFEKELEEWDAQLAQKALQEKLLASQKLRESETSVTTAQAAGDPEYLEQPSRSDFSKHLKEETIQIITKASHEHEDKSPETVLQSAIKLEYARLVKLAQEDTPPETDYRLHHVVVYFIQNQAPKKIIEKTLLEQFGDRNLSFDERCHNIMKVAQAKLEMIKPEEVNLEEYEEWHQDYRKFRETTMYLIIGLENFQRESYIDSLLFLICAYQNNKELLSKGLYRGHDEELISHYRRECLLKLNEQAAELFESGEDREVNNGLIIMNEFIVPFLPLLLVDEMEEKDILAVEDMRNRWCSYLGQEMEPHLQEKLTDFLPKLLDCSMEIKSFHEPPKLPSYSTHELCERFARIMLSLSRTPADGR
# Summary of the method: as §1
# [5] = target: T4, USP28 (UniProt Q96RU2)
# T4 sequence (whole entry): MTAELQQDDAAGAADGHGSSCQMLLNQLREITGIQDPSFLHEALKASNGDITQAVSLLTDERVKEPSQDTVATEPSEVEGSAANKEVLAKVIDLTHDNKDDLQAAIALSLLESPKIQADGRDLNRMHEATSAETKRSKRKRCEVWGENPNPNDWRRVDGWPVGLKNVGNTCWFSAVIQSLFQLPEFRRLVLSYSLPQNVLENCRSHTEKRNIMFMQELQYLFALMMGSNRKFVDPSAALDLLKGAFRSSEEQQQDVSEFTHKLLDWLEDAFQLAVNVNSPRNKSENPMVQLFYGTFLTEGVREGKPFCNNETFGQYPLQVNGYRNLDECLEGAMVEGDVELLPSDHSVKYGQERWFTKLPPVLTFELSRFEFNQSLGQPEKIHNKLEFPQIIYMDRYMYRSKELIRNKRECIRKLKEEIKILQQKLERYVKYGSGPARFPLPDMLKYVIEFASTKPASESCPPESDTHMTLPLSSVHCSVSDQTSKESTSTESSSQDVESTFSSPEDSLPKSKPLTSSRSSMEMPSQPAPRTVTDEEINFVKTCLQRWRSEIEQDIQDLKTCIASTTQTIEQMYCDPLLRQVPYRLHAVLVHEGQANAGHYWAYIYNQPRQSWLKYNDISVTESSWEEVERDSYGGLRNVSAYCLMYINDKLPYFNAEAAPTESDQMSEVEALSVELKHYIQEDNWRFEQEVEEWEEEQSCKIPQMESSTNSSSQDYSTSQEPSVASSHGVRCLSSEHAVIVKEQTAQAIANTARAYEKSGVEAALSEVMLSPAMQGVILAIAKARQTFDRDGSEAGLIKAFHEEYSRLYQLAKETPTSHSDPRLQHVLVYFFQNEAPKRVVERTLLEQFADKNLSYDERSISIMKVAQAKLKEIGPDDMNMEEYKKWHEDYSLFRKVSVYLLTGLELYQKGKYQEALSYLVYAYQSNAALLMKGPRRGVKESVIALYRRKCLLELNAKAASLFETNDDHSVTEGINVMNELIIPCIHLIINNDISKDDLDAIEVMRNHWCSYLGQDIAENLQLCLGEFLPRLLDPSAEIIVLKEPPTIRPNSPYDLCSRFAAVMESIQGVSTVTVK
# Summary of the method: as §1
# Chain of USP24 (Q9UPU5 whole entry): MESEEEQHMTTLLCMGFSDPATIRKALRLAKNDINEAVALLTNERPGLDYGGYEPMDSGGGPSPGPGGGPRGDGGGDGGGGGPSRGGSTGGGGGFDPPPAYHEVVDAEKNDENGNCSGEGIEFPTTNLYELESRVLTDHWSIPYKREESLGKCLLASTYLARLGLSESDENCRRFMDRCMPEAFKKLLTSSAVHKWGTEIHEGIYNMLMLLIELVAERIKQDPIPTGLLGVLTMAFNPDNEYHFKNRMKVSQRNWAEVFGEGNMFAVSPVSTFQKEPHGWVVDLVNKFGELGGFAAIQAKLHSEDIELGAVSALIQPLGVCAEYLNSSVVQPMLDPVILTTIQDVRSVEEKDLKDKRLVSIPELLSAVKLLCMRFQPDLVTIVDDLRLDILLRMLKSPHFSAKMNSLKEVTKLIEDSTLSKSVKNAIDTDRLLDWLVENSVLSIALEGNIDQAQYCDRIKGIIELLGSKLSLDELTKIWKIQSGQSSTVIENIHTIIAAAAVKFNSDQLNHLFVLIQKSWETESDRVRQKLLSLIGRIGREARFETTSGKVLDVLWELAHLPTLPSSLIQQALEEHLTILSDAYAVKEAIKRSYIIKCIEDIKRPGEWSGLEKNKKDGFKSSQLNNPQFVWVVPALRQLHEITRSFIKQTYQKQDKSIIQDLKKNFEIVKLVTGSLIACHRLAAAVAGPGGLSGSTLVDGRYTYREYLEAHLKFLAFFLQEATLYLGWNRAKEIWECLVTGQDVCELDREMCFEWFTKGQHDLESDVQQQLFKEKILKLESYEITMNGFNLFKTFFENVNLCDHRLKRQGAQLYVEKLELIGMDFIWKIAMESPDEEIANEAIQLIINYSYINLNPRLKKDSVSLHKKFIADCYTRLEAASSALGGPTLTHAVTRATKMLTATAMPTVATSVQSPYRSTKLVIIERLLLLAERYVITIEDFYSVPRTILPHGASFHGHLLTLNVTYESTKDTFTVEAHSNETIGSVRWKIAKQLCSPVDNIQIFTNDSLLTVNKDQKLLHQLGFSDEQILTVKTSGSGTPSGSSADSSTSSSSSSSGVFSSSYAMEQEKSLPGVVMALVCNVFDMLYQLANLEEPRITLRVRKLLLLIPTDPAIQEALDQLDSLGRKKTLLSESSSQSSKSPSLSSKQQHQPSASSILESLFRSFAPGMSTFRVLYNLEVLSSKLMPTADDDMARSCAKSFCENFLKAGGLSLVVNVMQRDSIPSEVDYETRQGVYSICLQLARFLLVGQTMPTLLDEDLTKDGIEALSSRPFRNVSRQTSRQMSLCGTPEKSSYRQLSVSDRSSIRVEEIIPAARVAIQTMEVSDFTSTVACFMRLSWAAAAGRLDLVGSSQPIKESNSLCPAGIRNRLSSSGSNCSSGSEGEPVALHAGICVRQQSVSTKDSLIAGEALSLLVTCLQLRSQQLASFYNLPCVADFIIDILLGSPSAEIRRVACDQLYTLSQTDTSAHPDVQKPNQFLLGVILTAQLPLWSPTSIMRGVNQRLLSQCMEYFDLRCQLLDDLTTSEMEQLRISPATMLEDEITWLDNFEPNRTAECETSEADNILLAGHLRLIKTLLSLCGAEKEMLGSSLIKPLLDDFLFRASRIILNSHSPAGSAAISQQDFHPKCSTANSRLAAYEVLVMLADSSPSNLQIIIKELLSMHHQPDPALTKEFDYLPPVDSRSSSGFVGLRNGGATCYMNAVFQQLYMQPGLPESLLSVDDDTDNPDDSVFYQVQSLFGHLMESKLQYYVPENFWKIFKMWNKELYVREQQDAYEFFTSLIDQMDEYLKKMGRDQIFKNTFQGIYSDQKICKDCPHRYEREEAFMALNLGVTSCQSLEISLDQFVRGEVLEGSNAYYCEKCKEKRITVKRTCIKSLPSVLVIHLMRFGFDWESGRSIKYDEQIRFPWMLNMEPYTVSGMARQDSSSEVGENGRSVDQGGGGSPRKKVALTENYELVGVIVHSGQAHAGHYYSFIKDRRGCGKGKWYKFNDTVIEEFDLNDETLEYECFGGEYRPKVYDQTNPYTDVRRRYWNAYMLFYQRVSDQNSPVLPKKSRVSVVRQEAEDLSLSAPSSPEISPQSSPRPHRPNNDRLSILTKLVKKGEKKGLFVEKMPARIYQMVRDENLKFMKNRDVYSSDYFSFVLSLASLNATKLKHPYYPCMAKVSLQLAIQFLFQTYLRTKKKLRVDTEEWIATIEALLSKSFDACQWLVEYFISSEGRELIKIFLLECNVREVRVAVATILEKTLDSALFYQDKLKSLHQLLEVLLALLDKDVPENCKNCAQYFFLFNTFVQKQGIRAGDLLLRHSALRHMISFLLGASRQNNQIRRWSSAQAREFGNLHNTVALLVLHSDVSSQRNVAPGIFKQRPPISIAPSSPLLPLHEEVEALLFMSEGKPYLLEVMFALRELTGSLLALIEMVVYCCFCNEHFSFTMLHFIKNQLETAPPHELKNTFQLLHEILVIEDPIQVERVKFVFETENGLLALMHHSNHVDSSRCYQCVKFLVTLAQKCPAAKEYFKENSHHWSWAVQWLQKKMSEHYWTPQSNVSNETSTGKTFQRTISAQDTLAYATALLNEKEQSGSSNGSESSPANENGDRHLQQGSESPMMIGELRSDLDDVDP
smiles,measurement,setting,value
O=C(CCl)Nc1nc(-c2cccs2)cs1,log2 ratio of Biotin-Ahx-Ub-VS probe labelling,[1],-0.517
same,log2 ratio of Biotin-Ahx-Ub-VS probe labelling,[2],-0.167
same,log2 ratio of Biotin-Ahx-Ub-VS probe labelling,[3],-1.48 (active)
same,log2 ratio of Biotin-Ahx-Ub-VS probe labelling,[4],-0.387
same,log2 ratio of Biotin-Ahx-Ub-VS probe labelling,[5],-0.678
